# Assay results taken from PubChem BioAssay (NCATS).
# Where “and” joins values, the source holds several entries; their conditions need not be identical. Equal values may be shown once. Records with an inconclusive call do not appear. A number with no mark means an inactive call. Calls of active or inactive are those of the source. Calls come from the whole dose curve; as a rule, active = well fitted curve in the direction sought with a large enough effect; inconclusive = small, poorly fitted or top-dose-only effect, or another doubt; inactive = no such curve, though single readings can be large; an effect the other way counts as inactive or inconclusive.
# Columns and labels:
# [1] = Viability qHTS for spleen associated tyrosine kinase inhibitor (SYKi) naive MV4-11 cells (AID 1963823); conditions: MV4-11 AML viability, CellTiter-Glo luminescence, 72 h; series mostly up to 45 µM; note: nearly all actives have a fitted effect of over 40% in size
# Summary of the method: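 In this viability screen, compounds acted on SYK inhibitor naive MV4-11 cells for three days (72 hr, 37 C). Remaining viable cells were measured by CellTiter-Glo luminescence following a 10 min room-temperature development.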
# [2] = Cellular viability qHTS for adrenocortical cancer (ACC) cell line SW-13 (AID 1963989); conditions: SW-13 ACC cells viability, CellTiter-Glo, 48 h; activity (max response): stronger effect = lower value; note: nearly all actives have a fitted effect of over 65% in size;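 for activity (max response): cells grown in serum-free medium with ITS supplement; % is set by controls: 0 for no effect and ±100 for the full control effect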
# Summary of the method: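 IC50 and maximal-response values come from four-parameter logistic fits of titration data. SW-13 cells in serum-free medium received compounds (up to 46 uM final) for 48 h before CellTiter-Glo luminescence.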
# [3] = Quantitative highthroughput screen to assess conditional lethalithy of NOMO1 cells grown in Human Plasma-Like Medium with dialyzed fetal bovine serum (HPLM+ds) (AID 1963878); conditions: NOMO1 AML cells in HPLM+ds, CellTiter-Glo viability, 48 h; series mostly up to 45.8 µM; note: nearly all actives have a fitted effect of over 35% in size
# Summary of the method: (§1)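 Each medium arm—HPLM with 10% dialyzed FBS, or RPMI1640 with 5 mM glucose and 10% untreated or dialyzed FBS—was screened against an 11-point, 3-fold compound titration for 48 h at 37 °C, with CellTiter-Glo luminescence as endpoint.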
# [4] = Quantitative highthroughput screen to assess conditional lethalithy of SEM cells grown in RPMI1640 with unreated serum (RPMI+s) (AID 1963883); conditions: SEM B-ALL cells, CellTiter-Glo viability, 48 h; series mostly up to 45.8 µM; note: nearly all actives have a fitted effect of over 35% in size;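 for Viability: 100% = DMSO wells and 0% = empty wells without cells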
# Summary of the method: as §1
# [5] = Quantitative highthroughput screen to assess conditional lethalithy of SEM cells grown in RPMI1640 with dialyzed fetal bovine serum (RPMI+ds) (AID 1963884); conditions: SEM B-ALL cells, RPMI+dialyzed FBS, CellTiter-Glo viability, 48 h; series mostly up to 45.8 µM; note: nearly all actives have a fitted effect of over 35% in size;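 for Viability: 100% = DMSO control wells and 0% = empty wells without cells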
# Summary of the method: as §1
# [6] = Cellular viability qHTS for adrenocortical cancer (ACC) cell line NCI-H295R (AID 1963990); conditions: CellTiter-Glo ATP luminescence, 48 h; series mostly up to 46.1 µM; note: nearly all actives have a fitted effect of over 60% in size
# Summary of the method: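 Adrenocortical carcinoma cells, suspended at 300 000 cells/mL in serum-free DMEM plus ITS, rested overnight before pin transfer of compound. After two days' incubation, ATP-dependent luminescence was recorded and curve-fitted.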
# [7] = Quantitative highthroughput screen to assess conditional lethalithy of SEM cells grown in Human Plasma-Like Medium with dialyzed fetal bovine serum (HPLM+ds) (AID 1963882); conditions: SEM B-ALL cells in HPLM+ds, CellTiter-Glo viability, 48 h; series mostly up to 45.8 µM; note: nearly all actives have a fitted effect of over 35% in size
# Summary of the method: as §1
# [8] = Quantitative highthroughput screen to assess conditional lethalithy of P12 Ichikawa cells grown in Human Plasma-Like Medium with dialyzed fetal bovine serum (HPLM+ds) (AID 1963879); conditions: ATP luminescence, 48 h; Potency: viability; series mostly up to 45.8 µM; note: nearly all actives have a fitted effect of over 35% in size
# Summary of the method: as §1
# [9] = Quantitative highthroughput screen to assess conditional lethalithy of P12 Ichikawa cells grown in RPMI1640 with dialyzed fetal bovine serum (RPMI+ds) (AID 1963880); conditions: ATP luminescence, 48 h; Potency: P12-Ichikawa viability; series mostly up to 45.8 µM; note: nearly all actives have a fitted effect of over 35% in size;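 for Viability: 100% = DMSO wells and 0% = empty wells on each plate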
# Summary of the method: as §1
# [10] = Quantitative highthroughput screen to assess conditional lethalithy of P12 Ichikawa cells grown in RPMI1640 with untreated serum (RPMI+s) (AID 1963881); conditions: ATP luminescence, 48 h; Potency: viability; series mostly up to 45.8 µM; note: nearly all actives have a fitted effect of over 35% in size;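 for Viability: 100% = DMSO wells and 0% = empty wells without cells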
# Summary of the method: as §1
# [11] = Quantitative highthroughput screen to assess conditional lethalithy of NOMO1 cells grown in RPMI1640 with dialyzed fetal bovine serum (RPMI+ds) (AID 1963877); conditions: NOMO1 in RPMI+dialyzed FBS viability, ATP luminescence, 48 h; series mostly up to 45.8 µM; note: nearly all actives have a fitted effect of over 30% in size
# Summary of the method: as §1
# Potency is the fitted concentration of half-maximal effect.
smiles,measurement,setting,value
Cc1cc(C)c(S(=O)(=O)N(CCc2cccc(Br)c2)Cc2ccc(-c3cccc(S(C)(=O)=O)c3)cc2)c(C)c1,Potency,[1],inactive
same,activity (max response),[2],-27.1%
Cn1cnc2c1c(=O)[nH]c(=O)n2C,Potency,[1],inactive
same,Potency,[3],20.9 µM (active)
same,Potency,[4],18.7 µM (active)
same,Potency,[5],23.5 µM (active)
same,activity (max response),[2],4.02% and 2.06%
same,Potency,[6],inactive
COc1cc(C(=O)N2CCC(N3CCN(C)CC3)CC2)ccc1Nc1ncc2c(n1)N(C)c1ccccc1C(=O)N2C,Potency,[1],461 nM (active) and 1.32 µM (active)
same,Potency,[7],3.72 µM (active)
same,Potency,[6],12.6 µM (active)
O=C(O)CNC(=O)c1nc(Cl)c2ccccc2c1O,Potency,[1],inactive
same,activity (max response),[2],8.31%
NCCCC[C@H](NC(=O)[C@@H](NC(=O)[C@H](Cc1c[nH]c2ccccc12)NC(=O)[C@H](CCCCN)NC(=O)[C@H](CCCCN)NC(=O)[C@H](Cc1c[nH]c2ccccc12)NC(=O)[C@H](Cc1c[nH]c2ccccc12)NC(=O)[C@H](CCCCN)NC(=O)[C@@H](N)CCCCN)C(c1ccccc1)c1ccccc1)C(N)=O,Potency,[1],8.33 µM (active)
same,Potency,[2],31.6 µM (active)
COc1ccc(S(=O)(=O)Nc2cc(-c3c(O)ccc4ccccc34)c(O)c3ccccc23)cc1,Potency,[1],1.18 µM (active)
same,Potency,[3],20.9 µM (active)
same,Potency,[8],16.6 µM (active)
same,Potency,[9],18.7 µM (active)
same,Potency,[10],20.9 µM (active)
same,Potency,[7],14.8 µM (active)
same,Potency,[4],7.43 µM (active)
same,Potency,[5],14.8 µM (active)
same,Potency,[6],28.2 µM (active)
CN1CCN(c2c(F)cc3c(=O)c(C(=O)O)cn4c3c2OCN4C)CC1,Potency,[1],inactive
same,Potency,[8],inactive
same,Potency,[10],inactive
same,activity (max response),[2],-1.01%
same,Potency,[6],inactive
Cn1ncc(NC(=O)c2nc(-c3c(F)cccc3F)sc2N)c1N1CC[C@@H](N)[C@H](F)CC1,Potency,[1],0.235 µM (active)
same,Potency,[2],25.1 µM (active)
CO[C@@H]1[C@@H](OC(N)=O)[C@@H](O)[C@H](Oc2ccc3c(O)c(NC(=O)c4ccc(O)c(CC=C(C)C)c4)c(=O)oc3c2C)OC1(C)C,Potency,[1],inactive
same,Potency,[8],inactive
same,Potency,[9],inactive
same,Potency,[10],inactive
same,Potency,[4],inactive
same,Potency,[5],inactive
same,activity (max response),[2],15.7% and -3.94%
same,Potency,[6],inactive
O=C(O)c1ccc(CN2CCC(CN[C@@H]3C[C@H]3c3ccccc3)CC2)cc1,Potency,[1],inactive
same,activity (max response),[2],7.26%
CC(C)C[C@H](NC(=O)[C@@H](O)[C@H](N)Cc1ccccc1)C(=O)O,Potency,[1],inactive
same,Potency,[11],20.9 µM (active)
same,activity (max response),[2],9.42%
same,Potency,[6],inactive
COc1cc(C)c(Cc2cnc(N)nc2N)cc1OC,Potency,[1],inactive
same,activity (max response),[2],-2.95%
O=C(Cn1ccnc1[N+](=O)[O-])NCc1ccccc1,Potency,[1],inactive
same,activity (max response),[2],-1.05%
CC1(C)[C@@H](O)CC[C@]2(C)[C@H]3C(=O)C=C4[C@@H]5C[C@@](C)(C(=O)O)CC[C@]5(C)CC[C@@]4(C)[C@]3(C)CC[C@@H]12,Potency,[1],inactive
same,activity (max response),[2],3.49%
same,Potency,[6],inactive
COc1cc(-c2cn(C)c(=O)c3cnccc23)cc(OC)c1CN(C)C,Potency,[1],inactive
same,activity (max response),[2],-6.63%
same,Potency,[6],inactive
COc1cc(NS(=O)(=O)c2ccc(N)cc2)nc(C)n1,Potency,[1],inactive
same,activity (max response),[2],1.38%
same,Potency,[6],inactive
O=C1OCCN1/N=C/c1ccc([N+](=O)[O-])o1,Potency,[1],inactive
same,activity (max response),[2],-0.921%
CCc1c(-c2ccccc2C)nc2c(C#N)c[nH]n2c1=O,Potency,[1],inactive
same,activity (max response),[2],6.89% and 1.74%
same,Potency,[6],inactive
COC(=O)[C@@H]1CC2=CC(=O)CC[C@]2(C)[C@@]23O[C@@H]2C[C@@]2(C)[C@@H](CC[C@@]24CCC(=O)O4)[C@H]13,Potency,[1],inactive
same,activity (max response),[2],-0.519% and -3.74%
same,Potency,[6],inactive
Cc1cccc(-c2[nH]c(CNc3ccccc3F)nc2-c2ccc3ncnn3c2)n1,Potency,[1],13 µM (active)
same,activity (max response),[2],-16.8%
same,Potency,[6],inactive
COc1ccccc1C(=O)Nc1cc2c(cc1N1CCCCC1)n(C)c(=O)n2C,Potency,[1],14.8 µM (active)
same,activity (max response),[2],-17.1%
same,Potency,[6],inactive
O=C(NNc1ccccc1)c1ccncc1,Potency,[1],inactive
same,activity (max response),[2],1.69%
same,Potency,[6],inactive
NCCNCCNCCN,Potency,[1],inactive
same,activity (max response),[2],13.6%
same,Potency,[6],inactive
C[C@@H]1[C@H](O)[C@@H](C)/C=C/C=C/C=C/C=C/C=C/C=C/C=C/[C@H](O[C@@H]2O[C@H](C)[C@@H](O)[C@H](N)[C@@H]2O)C[C@@H]2O[C@](O)(C[C@@H](O)C[C@@H](O)[C@H](O)CC[C@@H](O)C[C@@H](O)CC(=O)O[C@H]1C)C[C@H](O)[C@H]2C(=O)O,Potency,[1],inactive
same,activity (max response),[2],-9.6%
same,Potency,[6],inactive
CNC(=O)c1cccc2cc(Oc3ccnc4cc(OCC5(N)CC5)c(OC)cc34)ccc12,Potency,[1],13 µM (active)
same,Potency,[2],28.2 µM (active)
same,Potency,[6],22.4 µM (active)
Cc1ncc(CSSCc2cnc(C)c(O)c2CO)c(CO)c1O,Potency,[1],inactive
same,activity (max response),[2],9.04%
Cc1cc2c(OCC(CNC(C)(C)C)OC(=O)c3ccccc3)cccc2[nH]1 (centres undefined),Potency,[1],inactive
same,activity (max response),[2],7.67%
same,Potency,[6],inactive
Clc1ccc2c(c1)Nc1ccccc1S2,Potency,[1],inactive
same,activity (max response),[2],-11.9%
CC1(C)O[C@@H]2C[C@H]3[C@@H]4CCC5=CC(=O)C=C[C@]5(C)[C@H]4[C@@H](O)C[C@]3(C)[C@]2(C(=O)CO)O1,Potency,[1],inactive
same,activity (max response),[2],-6.19%
same,Potency,[6],inactive
